{"source": "PubChem BioAssay (NCATS)", "note": "Activity calls are given as the source filed them. Calls come from the whole dose curve."}
{"assay": "qHTS drug screen for cell cycle checkpoint inhibitors in PARPi-resistant BRCA-mutant ovarian cancer cell lines. (AID 1963452)", "details": "PEO1/OlaR viability, CellTiter-Glo luminescence, 96 h; stronger effect = lower value", "method_in_brief": "(§1)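 PEO1, PEO4 and PEO1/OlaR ovarian cancer cells, 600 per well, exposed 96 h at 37C to a dilution series. Viability read by CellTiter-Glo luminescence, normalized to DMSO and empty wells; activity summarized as Z-AUC.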"}
{"smiles": "CCN1CCN(C(=O)N[C@@H](C(=O)N[C@@H]2C(=O)N3C(C(=O)O)=C(CSc4nnnn4C)CS[C@H]23)c2ccc(O)cc2)C(=O)C1=O", "Z-AUC": "0.353 (inactive)"}
{"smiles": "C[C@@H](O)[C@H]1C(=O)N2C(C(=O)O)=C(S[C@@H]3CN[C@H](CNS(N)(=O)=O)C3)[C@H](C)[C@H]12", "Z-AUC": "-0.121 (inactive)"}
{"smiles": "CC(=O)O[C@H]1C[C@@H]2CC[C@@H]3[C@H](CC[C@@]4(C)[C@H]3C[C@H]([N+]3(C)CCCCC3)[C@@H]4OC(C)=O)[C@@]2(C)C[C@@H]1N1CCCCC1", "Z-AUC": "1.73 (inactive)"}
{"assay": "qHTS drug screen for cell cycle checkpoint inhibitors in PARPi-resistant BRCA-mutant ovarian cancer cell lines. (AID 1963452)", "details": "PEO1/OlaR viability, CellTiter-Glo luminescence, 96 h; measured here: PEO1 parental Z-AUC; stronger effect = lower value", "method_in_brief": "as §1"}
{"smiles": "Nc1nc(Cl)nc2c1ncn2[C@@H]1O[C@H](CO)[C@@H](O)[C@@H]1F", "Z-AUC": -1.93}
{"smiles": "CCN1CCN(C(=O)N[C@@H](C(=O)N[C@@H]2C(=O)N3C(C(=O)O)=C(CSc4nnnn4C)CS[C@H]23)c2ccc(O)cc2)C(=O)C1=O", "Z-AUC": 0.559}
{"smiles": "C[C@@H](O)[C@H]1C(=O)N2C(C(=O)O)=C(S[C@@H]3CN[C@H](CNS(N)(=O)=O)C3)[C@H](C)[C@H]12", "Z-AUC": 0.644}
{"smiles": "CC(=O)O[C@H]1C[C@@H]2CC[C@@H]3[C@H](CC[C@@]4(C)[C@H]3C[C@H]([N+]3(C)CCCCC3)[C@@H]4OC(C)=O)[C@@]2(C)C[C@@H]1N1CCCCC1", "Z-AUC": 1.43}
